Our source for the growth values is PubChem BioAssay (NCI).

Among the test systems are SR leukemia; RPMI-8226 leukemia; OVCAR-8 ovarian; OVCAR-5 ovarian; IGROV1 ovarian; OVCAR-3 ovarian; HS 578T breast; NCI/ADR-RES ovarian; T-47D breast; BT-549 breast; MDA-MB-435 melanoma; SW-620 colon; MCF7 breast; HCT-116 colon; HCC-2998 colon; KM12 colon; OVCAR-4 ovarian; SK-OV-3 ovarian.
Holding throughout (assay): NCI-60 one-dose screen, 48 h (100 = growth as untreated, 0 = no growth, -100 = all killed)
Details in all cases: 10 µM unless noted

About 83,000 compounds went through this panel and 20% of them were active in at least one assay; those are over-represented in the sample as a whole.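 Cells were grown in 96-well plates and exposed to the test compound at a single concentration for 48 hours; results are reported as percent growth, with values below 10 considered active.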 Unmarked numbers belong to inactive results. Active and inactive are the calls of the source.

For the compound `CS(CCCCN=C=S)=NC(=O)c1c(F)c(F)c(F)c(F)c1F` (configuration not stated), the growth in the assay on SR leukemia was 2.68% (active); with RPMI-8226 leukemia, 10.3%; in the assay with OVCAR-8 ovarian, 91.9%; in the assay on OVCAR-5 ovarian, 109%; with IGROV1 ovarian it was 76.8%; with OVCAR-3 ovarian, 57.3%. For the same compound, the growth with HS 578T breast was 90.8%; in the assay on NCI/ADR-RES ovarian it was 97.3%; with T-47D breast, 19.1%; in the assay on BT-549 breast, 95.7%; with MDA-MB-435 melanoma it was 70.8%; in the assay on SW-620 colon, 52.6%. Besides, the growth in the assay with MCF7 breast was 22.8%; in the assay on HCT-116 colon it was 54%; with HCC-2998 colon it was 104%; in the assay on KM12 colon, 55.8%.
On to `COc1ccc(CNc2nccnn2)cc1`, for which the growth is 52.1% in the assay with SR leukemia; 108% in the assay on RPMI-8226 leukemia; 96.4% in the assay with OVCAR-5 ovarian; 111% with OVCAR-4 ovarian; 109% in the assay with SK-OV-3 ovarian; 101% in the assay with IGROV1 ovarian. The growth is 105% in the assay on OVCAR-3 ovarian; 111% with HS 578T breast; 99.4% with NCI/ADR-RES ovarian; 105% with T-47D breast; 114% in the assay with BT-549 breast; 102% in the assay on MDA-MB-435 melanoma. Further, the growth was 104% in the assay with SW-620 colon; 99.4% in the assay with MCF7 breast; 101% with HCT-116 colon; 98.7% in the assay on HCC-2998 colon; 99.3% in the assay on KM12 colon.
As for `O=C(Nc1ccc(Nc2cc(Nc3ccccc3)ncn2)cc1)Nc1cc(C(F)(F)F)ccc1F`, the growth with SR leukemia was 42%; in the assay on RPMI-8226 leukemia it was 65.1%; in the assay on OVCAR-5 ovarian it was 78.1%; with OVCAR-4 ovarian, 71.2%; in the assay on SK-OV-3 ovarian, 101%; in the assay on IGROV1 ovarian, 90.3%. In addition, the growth in the assay on OVCAR-3 ovarian is 88.5%; in the assay with HS 578T breast, 78.9%; with NCI/ADR-RES ovarian, 81.1%; with T-47D breast it was 24.1%; in the assay on BT-549 breast it was 85.3%; with MDA-MB-435 melanoma, 75.8%. Moreover, the growth in the assay on SW-620 colon is 120%; with MCF7 breast it was 51.6%; with HCT-116 colon it was 63.7%; in the assay with HCC-2998 colon, 93.7%; in the assay with KM12 colon, 23.3%.
`CC1=C(NCCN2CCCC2)C(=O)c2c(OCc3ccc(F)c(Cl)c3)cccc2C1=O`: the growth is -14.3% (active) in the assay with SR leukemia; 50.4% in the assay with RPMI-8226 leukemia; 74.8% with OVCAR-8 ovarian; 72.7% with OVCAR-5 ovarian; 93.7% in the assay with SK-OV-3 ovarian; 67.6% with IGROV1 ovarian. The growth in the assay with OVCAR-3 ovarian was 84%; with HS 578T breast it was 79.7%; with NCI/ADR-RES ovarian, 75.2%; with T-47D breast it was 62.7%; with MDA-MB-435 melanoma it was 40%; with SW-620 colon it was 78.8%. The growth in the assay on MCF7 breast is 41.3%; with HCT-116 colon, 31.6%; with HCC-2998 colon, 80.7%; in the assay on KM12 colon it was 79.7%.
Regarding `Nc1nc(SCc2ccccc2)c2ncn(C3CCCC3)c2n1`, the growth is 81.4% in the assay on SR leukemia; 92.9% in the assay on RPMI-8226 leukemia; 110% in the assay on OVCAR-8 ovarian; 96.4% in the assay with OVCAR-5 ovarian; 98.1% in the assay with IGROV1 ovarian; 112% in the assay with OVCAR-3 ovarian. Moreover, the growth with HS 578T breast is 139%; with NCI/ADR-RES ovarian it was 92.5%; with T-47D breast it was 98.7%; in the assay on BT-549 breast, 116%; in the assay with MDA-MB-435 melanoma, 104%; in the assay on SW-620 colon, 102%. The growth in the assay with MCF7 breast is 91.7%; in the assay with HCT-116 colon, 107%; in the assay on HCC-2998 colon, 107%; in the assay on KM12 colon, 113%.
With `CC1=C(NCCN2CCCC2)C(=O)c2c(OCc3cccc(Cl)c3)cccc2C1=O`, the growth is 14.1% in the assay on SR leukemia; 60.9% in the assay with RPMI-8226 leukemia; 79.7% with OVCAR-8 ovarian; 79.9% in the assay on OVCAR-5 ovarian; 71.8% in the assay on IGROV1 ovarian; 85% with OVCAR-3 ovarian. For the same compound, the growth in the assay on HS 578T breast was 72.4%; with T-47D breast it was 59.9%; in the assay with BT-549 breast it was 14.5%; with MDA-MB-435 melanoma it was 61.8%; in the assay on SW-620 colon, 85.1%; with MCF7 breast, 57.5%. Further, the growth with HCT-116 colon was 43.9%; with HCC-2998 colon, 84.4%; with KM12 colon, 81%.
For `c1ccc(-c2nc(N3CCOCC3)c3c4c(sc3n2)CCCCC4)nc1`, the growth is 59.6% in the assay with SR leukemia; 81.2% with OVCAR-8 ovarian; 58.3% in the assay with OVCAR-5 ovarian; 51% in the assay with OVCAR-4 ovarian; 32.9% in the assay on SK-OV-3 ovarian; 24% with IGROV1 ovarian. Moreover, the growth was 74.2% with OVCAR-3 ovarian; 65% with HS 578T breast; 27.3% in the assay with NCI/ADR-RES ovarian; 8.3% (active) with T-47D breast; 62.8% in the assay with BT-549 breast; 71% with MDA-MB-435 melanoma. Further, the growth in the assay with SW-620 colon is 88.6%; with MCF7 breast, 23.7%; with HCT-116 colon, 74.3%; in the assay on HCC-2998 colon it was 83%; with KM12 colon it was 64.7%.
As to `CCOC(=O)c1c2ncccc2n2c(=O)n(-c3ccc(Cl)cc3)nnc12`, the growth in the assay on SR leukemia is 91.4%; in the assay on OVCAR-8 ovarian, 57.1%; with OVCAR-5 ovarian it was 67.7%; in the assay with OVCAR-4 ovarian it was 84.6%; in the assay with SK-OV-3 ovarian, 92.2%; in the assay with IGROV1 ovarian it was 85.6%. Further, the growth with OVCAR-3 ovarian is 95.2%; in the assay on HS 578T breast, 93.9%; in the assay on NCI/ADR-RES ovarian it was 59.8%; in the assay with T-47D breast, 61.1%; with BT-549 breast, 43.6%; with MDA-MB-435 melanoma, 49.7%. The growth is 105% with SW-620 colon; 76.6% in the assay on MCF7 breast; 86.9% with HCT-116 colon; 90.3% in the assay on HCC-2998 colon; 70.7% in the assay with KM12 colon.
Consider `COc1ccc(-c2csc(NC(=O)CN3CCN(c4cc5c(cc4F)c(=O)c(C(=O)O)cn5C4CC4)CC3)n2)cc1`, for which the growth with SR leukemia is 16.7%; in the assay with RPMI-8226 leukemia, -9.43% (active); in the assay with OVCAR-8 ovarian it was 9.73% (active); in the assay with OVCAR-5 ovarian it was 37.4%; with SK-OV-3 ovarian, -4.37% (active); in the assay on IGROV1 ovarian, 38.5%. The growth with OVCAR-3 ovarian is 12.7%; with HS 578T breast, 16.5%; in the assay on T-47D breast, 16.6%; with BT-549 breast, 9.62% (active); with MDA-MB-435 melanoma it was 14.4%; with SW-620 colon it was 16%. Also, the growth was 12.8% in the assay on MCF7 breast, 9.62% (active) in the assay with HCT-116 colon, 36.4% with HCC-2998 colon and 15.3% in the assay on KM12 colon.
